{
  "source": "PubChem BioAssay (NCI)",
  "key": {"[1]": {"assay": "NCI Yeast Anticancer Drug Screen. Data for the wt1 strain (AID 149);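 note: 0% = growth of vehicle-treated wt1 cultures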", "conditions": "S. cerevisiae wt1 strain (SPY 50644) growth inhibition, stronger effect = higher value", "in_short": "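Measured: growth of wt1 yeast under compound versus vehicle treatment, reported as inhibition.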"}, "[2]": {"assay": "NCI Yeast Anticancer Drug Screen. Data for the rad50EPP+ strain (AID 151);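 note: 0% = growth of vehicle-treated control cultures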", "conditions": "S. cerevisiae rad50 mutant strain, stronger effect = higher value", "in_short": "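Vehicle-normalised growth inhibition; rad50EPP+ yeast strain, altered in DNA damage repair, compound-treated.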"}, "[3]": {"assay": "NCI Yeast Anticancer Drug Screen. Data for the rad50 strain (AID 155);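 note: 0% = growth of vehicle-only cultures of the same strain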", "conditions": "S. cerevisiae rad50 strain growth inhibition, stronger effect = higher value", "in_short": "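Growth of the mutant yeast was measured after compound exposure and referenced to vehicle-treated cultures.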"}, "[4]": {"assay": "NCI Yeast Anticancer Drug Screen. Data for the mec2-1 strain (AID 157)", "conditions": "S. cerevisiae mec2-1 strain, stronger effect = higher value", "in_short": "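Mutant yeast (mec2-1) grown with compound; growth inhibition relative to vehicle control reported.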"}, "[5]": {"assay": "NCI Yeast Anticancer Drug Screen. Data for the rad14 strain (AID 159);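 note: 0% = growth of vehicle-treated control cultures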", "conditions": "S. cerevisiae rad14 strain growth inhibition, stronger effect = higher value", "in_short": "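Here, inhibition of yeast growth was measured after compound exposure, using a strain with a genetic defect in DNA damage repair and vehicle-treated cultures as the reference.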"}, "[6]": {"assay": "NCI Yeast Anticancer Drug Screen. Data for the sgs1 mgt1 strain (AID 161);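 note: 0% = growth of cultures given vehicle only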", "conditions": "S. cerevisiae sgs1 mgt1 strain, stronger effect = higher value", "in_short": "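Yeast cells carrying a defined DNA-repair defect were exposed to test compounds. Growth inhibition was measured relative to vehicle-treated controls.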"}, "[7]": {"assay": "NCI Yeast Anticancer Drug Screen. Data for the CLN2oe strain (AID 163);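 note: 0% = growth of vehicle-only control cultures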", "conditions": "S. cerevisiae CLN2oe strain, stronger effect = higher value", "in_short": "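Compounds are applied to yeast harbouring a defined cell-cycle control change; reduced growth compared with vehicle-treated controls gives the value.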"}, "[8]": {"assay": "NCI Yeast Anticancer Drug Screen. Data for the cln2 rad14 strain (AID 165);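 note: 0% = growth equal to vehicle treated cultures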", "conditions": "S. cerevisiae cln2 rad14 strain, stronger effect = higher value", "in_short": "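Readout is yeast growth inhibition versus vehicle-treated controls, using a strain with cln2 and rad14 alterations exposed to compound.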"}, "[9]": {"assay": "NCI Yeast Anticancer Drug Screen. Data for the bub3 strain (AID 167)", "conditions": "S. cerevisiae bub3 mutant strain, stronger effect = higher value", "in_short": "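Whole-cell yeast assay. The mutant strain was incubated with compounds, and growth inhibition was determined by comparison with vehicle-treated cells.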"}, "[10]": {"assay": "NCI Yeast Anticancer Drug Screen. Data for the wt2 strain (AID 169);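 note: 0% = growth of vehicle-treated yeast cultures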", "conditions": "S. cerevisiae wt2 strain growth inhibition, stronger effect = higher value", "in_short": "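Against vehicle-treated controls, the growth of yeast exposed to each compound was compared, and the inhibition was recorded.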"}, "[11]": {"assay": "NCI Yeast Anticancer Drug Screen. Data for the mlh1 strain (AID 171);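 note: 0% = growth of vehicle-treated control cultures of the same strain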", "conditions": "S. cerevisiae mlh1 strain growth inhibition, stronger effect = higher value", "in_short": "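Measured: yeast growth. Reference: vehicle-treated controls. Organism: strain with a defined alteration affecting DNA damage repair or cell cycle control, treated with compound.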"}, "[12]": {"assay": "NCI Yeast Anticancer Drug Screen. Data for the sgs1 strain (AID 173);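 note: 0% = growth of vehicle-only control cultures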", "conditions": "S. cerevisiae sgs1 mutant, stronger effect = higher value", "in_short": "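Each compound was added to cultures of the altered yeast strain. Growth was recorded, and inhibition was derived by comparison with vehicle controls.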"}, "[13]": {"assay": "NCI Yeast Anticancer Drug Screen. Data for the mlh1 rad18 strain (AID 175)", "conditions": "S. cerevisiae mlh1 rad18 strain growth inhibition, stronger effect = higher value", "in_short": "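Genetically defined yeast (DNA repair-deficient) exposed to compounds; growth inhibition determined relative to vehicle.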"}, "[14]": {"assay": "NCI Yeast Anticancer Drug Screen. Data for the rad18 strain (AID 177)", "conditions": "S. cerevisiae rad18 mutant growth inhibition, stronger effect = higher value", "in_short": "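Vehicle-treated cultures served as the baseline for scoring compound-induced growth inhibition in DNA-repair-mutant yeast.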"}, "[15]": {"conditions": "at 5.0 µM (retest, dose inferred, filed as 0.5)"}, "[16]": {"conditions": "at 50.0 µM (retest, dose inferred, filed as 5.0)"}},
  "note": "This is part of a sample that, as a whole, favours compounds with a hit. Of some 79,000 tested, about 15% had one in any assay. Unmarked numbers belong to inactive results. The source made the active and inactive calls. Cut-off read from the data, not from the text of the source: active = growth inhibition above about 70%; inactive = the rest.",
  "data": [
    {"compound": "CCC(NC(C)c1ccccc1)C(=O)c1ccc(OCc2ccccc2)c(OCc2ccccc2)c1", "note": "(stereo not drawn)", "values": [
      {"measurement": "growth inhibition", "setting": "[1]; at 1.2 µM", "result": 22, "unit": "%"},
      {"measurement": "growth inhibition", "setting": "[1]; at 3.7 µM", "result": 18, "unit": "%"},
      {"measurement": "growth inhibition", "setting": "[1]; at 11.0 µM", "result": 6, "unit": "%"},
      {"measurement": "growth inhibition", "setting": "[1]; at 33.0 µM", "result": 2, "unit": "%"},
      {"measurement": "growth inhibition", "setting": "[1]; at 100.0 µM", "result": -15, "unit": "%"},
      {"measurement": "growth inhibition", "setting": "[2]; at 1.2 µM", "result": 8, "unit": "%"},
      {"measurement": "growth inhibition", "setting": "[2]; at 3.7 µM", "result": 7, "unit": "%"},
      {"measurement": "growth inhibition", "setting": "[2]; at 11.0 µM", "result": 10, "unit": "%"},
      {"measurement": "growth inhibition", "setting": "[2]; at 33.0 µM", "result": 24, "unit": "%"},
      {"measurement": "growth inhibition", "setting": "[2]; at 100.0 µM", "result": 43, "unit": "%"},
      {"measurement": "growth inhibition", "setting": "[3]; at 1.2 µM", "result": -8, "unit": "%"},
      {"measurement": "growth inhibition", "setting": "[3]; at 3.7 µM", "result": 9, "unit": "%"},
      {"measurement": "growth inhibition", "setting": "[3]; [15]", "result": 11, "unit": "%"},
      {"measurement": "growth inhibition", "setting": "[3]; at 11.0 µM", "result": 22, "unit": "%"},
      {"measurement": "growth inhibition", "setting": "[3]; at 33.0 µM", "result": 14, "unit": "%"},
      {"measurement": "growth inhibition", "setting": "[3]; [16]", "result": 38, "unit": "%"},
      {"measurement": "growth inhibition", "setting": "[3]; at 50.0 µM", "result": -12.7, "unit": "%"},
      {"measurement": "growth inhibition", "setting": "[3]; at 100.0 µM", "result": 1, "unit": "%"},
      {"measurement": "growth inhibition", "setting": "[4]; at 1.2 µM", "result": 39, "unit": "%"},
      {"measurement": "growth inhibition", "setting": "[4]; at 3.7 µM", "result": 23, "unit": "%"},
      {"measurement": "growth inhibition", "setting": "[4]; [15]", "result": 9, "unit": "%"},
      {"measurement": "growth inhibition", "setting": "[4]; at 11.0 µM", "result": 35, "unit": "%"},
      {"measurement": "growth inhibition", "setting": "[4]; at 33.0 µM", "result": 31, "unit": "%"},
      {"measurement": "growth inhibition", "setting": "[4]; [16]", "result": "97% (active)"},
      {"measurement": "growth inhibition", "setting": "[4]; at 50.0 µM", "result": 15.3, "unit": "%"},
      {"measurement": "growth inhibition", "setting": "[4]; at 100.0 µM", "result": 30, "unit": "%"},
      {"measurement": "growth inhibition", "setting": "[5]; at 1.2 µM", "result": -1, "unit": "%"},
      {"measurement": "growth inhibition", "setting": "[5]; at 3.7 µM", "result": 3, "unit": "%"},
      {"measurement": "growth inhibition", "setting": "[5]; at 11.0 µM", "result": 3, "unit": "%"},
      {"measurement": "growth inhibition", "setting": "[5]; at 33.0 µM", "result": 3, "unit": "%"},
      {"measurement": "growth inhibition", "setting": "[5]; at 100.0 µM", "result": -12, "unit": "%"},
      {"measurement": "growth inhibition", "setting": "[6]; [15]", "result": -21, "unit": "%"},
      {"measurement": "growth inhibition", "setting": "[6]; [16]", "result": 15, "unit": "%"},
      {"measurement": "growth inhibition", "setting": "[6]; at 50.0 µM", "result": 28.2, "unit": "%"},
      {"measurement": "growth inhibition", "setting": "[7]; at 1.2 µM", "result": -4, "unit": "%"},
      {"measurement": "growth inhibition", "setting": "[7]; at 3.7 µM", "result": -3, "unit": "%"},
      {"measurement": "growth inhibition", "setting": "[7]; at 11.0 µM", "result": -14, "unit": "%"},
      {"measurement": "growth inhibition", "setting": "[7]; at 33.0 µM", "result": -16, "unit": "%"},
      {"measurement": "growth inhibition", "setting": "[7]; at 100.0 µM", "result": -29, "unit": "%"},
      {"measurement": "growth inhibition", "setting": "[8]; [15]", "result": -9, "unit": "%"},
      {"measurement": "growth inhibition", "setting": "[8]; [16]", "result": 30, "unit": "%"},
      {"measurement": "growth inhibition", "setting": "[8]; at 50.0 µM", "result": 0.35, "unit": "%"},
      {"measurement": "growth inhibition", "setting": "[9]; at 1.2 µM", "result": -47, "unit": "%"},
      {"measurement": "growth inhibition", "setting": "[9]; at 3.7 µM", "result": -38, "unit": "%"},
      {"measurement": "growth inhibition", "setting": "[9]; [15]", "result": -7, "unit": "%"},
      {"measurement": "growth inhibition", "setting": "[9]; at 11.0 µM", "result": -48, "unit": "%"},
      {"measurement": "growth inhibition", "setting": "[9]; at 33.0 µM", "result": -67, "unit": "%"},
      {"measurement": "growth inhibition", "setting": "[9]; [16]", "result": 1, "unit": "%"},
      {"measurement": "growth inhibition", "setting": "[9]; at 50.0 µM", "result": 22.8, "unit": "%"},
      {"measurement": "growth inhibition", "setting": "[9]; at 100.0 µM", "result": -81, "unit": "%"},
      {"measurement": "growth inhibition", "setting": "[10]; at 1.2 µM", "result": -12, "unit": "%"},
      {"measurement": "growth inhibition", "setting": "[10]; at 3.7 µM", "result": -12, "unit": "%"},
      {"measurement": "growth inhibition", "setting": "[10]; at 11.0 µM", "result": -13, "unit": "%"},
      {"measurement": "growth inhibition", "setting": "[10]; at 33.0 µM", "result": -7, "unit": "%"},
      {"measurement": "growth inhibition", "setting": "[10]; at 100.0 µM", "result": -6, "unit": "%"},
      {"measurement": "growth inhibition", "setting": "[11]; at 1.2 µM", "result": 5, "unit": "%"},
      {"measurement": "growth inhibition", "setting": "[11]; at 3.7 µM", "result": -6, "unit": "%"},
      {"measurement": "growth inhibition", "setting": "[11]; at 11.0 µM", "result": 3, "unit": "%"},
      {"measurement": "growth inhibition", "setting": "[11]; at 33.0 µM", "result": 0, "unit": "%"},
      {"measurement": "growth inhibition", "setting": "[11]; at 100.0 µM", "result": -3, "unit": "%"},
      {"measurement": "growth inhibition", "setting": "[12]; at 1.2 µM", "result": 8, "unit": "%"},
      {"measurement": "growth inhibition", "setting": "[12]; at 3.7 µM", "result": 18, "unit": "%"},
      {"measurement": "growth inhibition", "setting": "[12]; at 11.0 µM", "result": 11, "unit": "%"},
      {"measurement": "growth inhibition", "setting": "[12]; at 33.0 µM", "result": 42, "unit": "%"},
      {"measurement": "growth inhibition", "setting": "[12]; at 100.0 µM", "result": 19, "unit": "%"},
      {"measurement": "growth inhibition", "setting": "[13]; [15]", "result": 14, "unit": "%"},
      {"measurement": "growth inhibition", "setting": "[13]; [16]", "result": "96% (active)"},
      {"measurement": "growth inhibition", "setting": "[13]; at 50.0 µM", "result": -4.9, "unit": "%"},
      {"measurement": "growth inhibition", "setting": "[14]; at 1.2 µM", "result": -13, "unit": "%"},
      {"measurement": "growth inhibition", "setting": "[14]; at 3.7 µM", "result": -4, "unit": "%"},
      {"measurement": "growth inhibition", "setting": "[14]; at 11.0 µM", "result": -26, "unit": "%"},
      {"measurement": "growth inhibition", "setting": "[14]; at 33.0 µM", "result": -27, "unit": "%"},
      {"measurement": "growth inhibition", "setting": "[14]; at 100.0 µM", "result": -30, "unit": "%"}
    ]}
  ]
}
